# According to publication PMC7862700, “An all-to-all approach to the identification of sequence-specific readers for epigenetic DNA modifications on cytosine”:
# Columns and labels:
# Experiment in all cases: DAPPL (digital affinity profiling via proximity ligation, sequencing); 10 mM Tris-HCl pH 7.5, 50 mM NaCl, 1 mM DTT, 4% glycerol, room temperature, 30 min; GST-TFs on glutathione beads, 16-mer random dsDNA library, 0.1% formaldehyde crosslink after washing; high values mean tight binding
# Settings in all cases: protein: recombinant; tags: N-terminal GST; dsDNA, one strand shown
# FLI1 = target: T1, FLI1 (Homo sapiens, UniProt Q01543 1-452)
# T1 sequence: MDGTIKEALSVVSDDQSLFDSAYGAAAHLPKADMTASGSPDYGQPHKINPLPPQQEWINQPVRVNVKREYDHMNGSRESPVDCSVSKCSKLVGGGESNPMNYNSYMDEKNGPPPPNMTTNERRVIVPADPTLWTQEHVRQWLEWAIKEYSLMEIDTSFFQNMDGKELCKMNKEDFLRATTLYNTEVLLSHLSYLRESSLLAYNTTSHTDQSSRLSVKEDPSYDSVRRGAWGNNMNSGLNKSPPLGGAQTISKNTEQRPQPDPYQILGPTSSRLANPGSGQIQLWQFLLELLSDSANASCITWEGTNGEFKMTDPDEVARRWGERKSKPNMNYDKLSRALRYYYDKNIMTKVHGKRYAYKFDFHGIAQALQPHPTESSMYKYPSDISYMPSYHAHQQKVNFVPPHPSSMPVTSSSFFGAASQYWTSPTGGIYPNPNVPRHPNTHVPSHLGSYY
# In short: (§1)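 Human transcription factors carrying a GST fusion were produced in yeast, bound to glutathione beads, tagged with DNA barcodes and pooled together with a tag-only sample. Each pool was held with 200 nmole of a random double-stranded 16-mer DNA library in Tris/NaCl/DTT/glycerol buffer for 30 min at room temperature, then washed, crosslinked in 0.1% formaldehyde, proximity-ligated with BsaI/T4 ligase (1 h, 37 °C), PCR-amplified and sequenced on an Illumina NextSeq500. Binding signal is the read frequency of each hexamer for a given factor divided by its frequency in the tag-only sample.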
# ELK1 = target: T2, ELK1 (Homo sapiens, UniProt P19419 1-428)
# T2 sequence: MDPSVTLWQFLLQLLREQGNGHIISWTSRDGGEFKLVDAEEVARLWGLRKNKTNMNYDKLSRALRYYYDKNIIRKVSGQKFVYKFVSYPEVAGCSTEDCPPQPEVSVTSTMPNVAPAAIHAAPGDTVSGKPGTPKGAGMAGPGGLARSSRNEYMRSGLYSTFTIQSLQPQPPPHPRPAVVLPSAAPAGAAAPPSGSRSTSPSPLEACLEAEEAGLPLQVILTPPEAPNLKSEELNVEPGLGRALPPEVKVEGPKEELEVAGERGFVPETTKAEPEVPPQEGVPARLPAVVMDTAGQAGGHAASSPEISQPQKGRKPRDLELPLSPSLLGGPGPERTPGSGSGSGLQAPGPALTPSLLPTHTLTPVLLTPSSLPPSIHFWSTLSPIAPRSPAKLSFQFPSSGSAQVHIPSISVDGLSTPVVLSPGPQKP
# In short: as §1
# GABPA = target: T3, GABPA (Homo sapiens, UniProt Q06546 1-454)
# T3 sequence: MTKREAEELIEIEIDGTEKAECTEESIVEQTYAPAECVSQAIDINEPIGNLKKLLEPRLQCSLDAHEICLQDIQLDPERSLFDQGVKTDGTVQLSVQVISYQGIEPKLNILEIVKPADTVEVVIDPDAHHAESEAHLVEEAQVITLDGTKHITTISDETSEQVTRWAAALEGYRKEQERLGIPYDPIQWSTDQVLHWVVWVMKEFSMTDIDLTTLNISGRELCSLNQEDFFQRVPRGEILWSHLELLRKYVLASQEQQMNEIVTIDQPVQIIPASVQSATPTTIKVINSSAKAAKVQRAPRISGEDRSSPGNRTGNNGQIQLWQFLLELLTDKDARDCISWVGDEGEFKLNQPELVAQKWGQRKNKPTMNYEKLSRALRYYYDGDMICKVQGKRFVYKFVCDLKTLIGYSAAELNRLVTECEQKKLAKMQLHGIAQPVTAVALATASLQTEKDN
# In short: as §1
# ERG = target: T4, ERG (Homo sapiens, UniProt P11308 1-479)
# T4 sequence: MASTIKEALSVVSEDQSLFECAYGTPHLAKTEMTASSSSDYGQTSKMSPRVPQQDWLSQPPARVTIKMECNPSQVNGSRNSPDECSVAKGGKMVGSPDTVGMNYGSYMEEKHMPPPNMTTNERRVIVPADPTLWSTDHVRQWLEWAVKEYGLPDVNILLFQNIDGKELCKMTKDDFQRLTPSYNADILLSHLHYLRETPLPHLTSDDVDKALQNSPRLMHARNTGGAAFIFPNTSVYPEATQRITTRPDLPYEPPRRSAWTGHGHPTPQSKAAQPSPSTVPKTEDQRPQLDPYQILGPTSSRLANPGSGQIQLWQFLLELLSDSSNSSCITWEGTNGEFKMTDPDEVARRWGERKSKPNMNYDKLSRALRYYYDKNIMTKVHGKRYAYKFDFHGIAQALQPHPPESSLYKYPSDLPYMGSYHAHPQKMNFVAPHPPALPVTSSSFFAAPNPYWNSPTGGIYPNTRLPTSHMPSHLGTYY
# In short: as §1
# ELF1 = ELF1 (Homo sapiens, UniProt P32519 1-619)
# ELF1, sequence (P32519 whole entry): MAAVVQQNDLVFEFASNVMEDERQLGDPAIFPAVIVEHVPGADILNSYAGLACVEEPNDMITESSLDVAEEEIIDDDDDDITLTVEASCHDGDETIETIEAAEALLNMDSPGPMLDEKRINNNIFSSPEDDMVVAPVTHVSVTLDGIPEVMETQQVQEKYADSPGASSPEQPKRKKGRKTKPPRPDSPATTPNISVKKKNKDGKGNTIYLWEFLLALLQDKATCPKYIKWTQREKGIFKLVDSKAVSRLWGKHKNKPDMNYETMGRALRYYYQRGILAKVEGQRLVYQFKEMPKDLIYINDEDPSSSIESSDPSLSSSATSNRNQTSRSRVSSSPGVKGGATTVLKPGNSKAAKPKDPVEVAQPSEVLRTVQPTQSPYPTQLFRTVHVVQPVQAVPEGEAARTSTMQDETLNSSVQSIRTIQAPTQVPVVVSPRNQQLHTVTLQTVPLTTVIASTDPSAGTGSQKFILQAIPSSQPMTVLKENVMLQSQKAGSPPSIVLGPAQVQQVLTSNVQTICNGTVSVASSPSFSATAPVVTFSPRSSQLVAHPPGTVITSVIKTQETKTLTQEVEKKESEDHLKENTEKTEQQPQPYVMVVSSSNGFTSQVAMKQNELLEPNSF
# In short: as §1
# EHF = target: T5, EHF (Homo sapiens, UniProt Q9NZC4 1-300)
# T5 sequence: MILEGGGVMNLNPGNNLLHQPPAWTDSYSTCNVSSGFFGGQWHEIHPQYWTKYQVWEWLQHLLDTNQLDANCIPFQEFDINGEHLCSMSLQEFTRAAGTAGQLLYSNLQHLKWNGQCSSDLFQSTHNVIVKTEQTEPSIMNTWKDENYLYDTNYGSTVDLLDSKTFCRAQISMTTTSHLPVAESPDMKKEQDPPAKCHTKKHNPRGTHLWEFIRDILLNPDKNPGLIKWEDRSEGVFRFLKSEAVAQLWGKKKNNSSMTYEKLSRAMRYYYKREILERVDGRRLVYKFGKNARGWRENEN
# In short: as §1
# SPIB = SPIB (Homo sapiens, UniProt Q01892 1-262)
# SPIB, sequence (Q01892 whole entry): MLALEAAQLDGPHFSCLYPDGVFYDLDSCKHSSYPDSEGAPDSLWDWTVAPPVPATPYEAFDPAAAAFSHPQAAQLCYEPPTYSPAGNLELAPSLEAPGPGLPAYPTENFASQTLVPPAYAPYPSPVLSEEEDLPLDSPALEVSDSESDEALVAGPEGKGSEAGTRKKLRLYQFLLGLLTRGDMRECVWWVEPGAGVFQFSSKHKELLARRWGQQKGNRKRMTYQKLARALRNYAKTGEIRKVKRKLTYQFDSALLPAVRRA
# In short: as §1
# ELK3 = target: T6, ELK3 (Homo sapiens, UniProt P41970 1-407)
# T6 sequence: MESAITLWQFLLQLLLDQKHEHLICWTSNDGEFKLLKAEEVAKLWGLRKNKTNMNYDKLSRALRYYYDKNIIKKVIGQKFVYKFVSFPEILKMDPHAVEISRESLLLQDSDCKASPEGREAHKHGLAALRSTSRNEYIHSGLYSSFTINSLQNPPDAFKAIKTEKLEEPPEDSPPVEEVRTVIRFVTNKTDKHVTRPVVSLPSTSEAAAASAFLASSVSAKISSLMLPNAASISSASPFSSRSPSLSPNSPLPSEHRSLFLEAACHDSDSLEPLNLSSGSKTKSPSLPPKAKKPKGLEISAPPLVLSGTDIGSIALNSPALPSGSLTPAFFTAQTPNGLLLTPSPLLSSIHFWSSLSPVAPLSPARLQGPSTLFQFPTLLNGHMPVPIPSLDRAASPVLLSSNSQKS
# In short: as §1
# FEV = target: T7, FEV (Homo sapiens, UniProt Q99581 1-238)
# T7 sequence: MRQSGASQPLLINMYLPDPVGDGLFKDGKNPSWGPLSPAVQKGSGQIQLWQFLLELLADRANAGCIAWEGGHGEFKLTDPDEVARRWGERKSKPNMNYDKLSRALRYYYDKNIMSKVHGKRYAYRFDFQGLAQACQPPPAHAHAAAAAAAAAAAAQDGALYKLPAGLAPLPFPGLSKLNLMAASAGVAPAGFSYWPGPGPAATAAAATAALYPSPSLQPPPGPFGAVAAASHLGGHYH
# In short: as §1
# ETV5 = ETV5 (Homo sapiens, UniProt P41161 1-510)
# ETV5, sequence (P41161 whole entry): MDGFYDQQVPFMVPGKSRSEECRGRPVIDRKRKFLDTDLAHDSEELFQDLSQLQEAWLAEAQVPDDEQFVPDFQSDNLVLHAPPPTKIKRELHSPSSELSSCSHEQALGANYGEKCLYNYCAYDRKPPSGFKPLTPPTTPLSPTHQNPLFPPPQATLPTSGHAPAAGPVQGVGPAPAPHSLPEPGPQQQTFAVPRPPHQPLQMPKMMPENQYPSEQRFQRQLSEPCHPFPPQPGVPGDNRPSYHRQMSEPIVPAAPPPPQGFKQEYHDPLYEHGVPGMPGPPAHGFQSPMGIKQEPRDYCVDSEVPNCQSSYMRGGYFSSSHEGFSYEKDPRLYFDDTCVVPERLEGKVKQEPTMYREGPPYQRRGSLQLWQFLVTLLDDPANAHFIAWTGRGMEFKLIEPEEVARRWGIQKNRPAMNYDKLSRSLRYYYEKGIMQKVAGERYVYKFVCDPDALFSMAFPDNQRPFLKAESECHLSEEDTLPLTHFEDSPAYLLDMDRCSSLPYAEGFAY
# In short: as §1
# SPIC = target: T8, SPIC (Homo sapiens, UniProt Q8N5J4 1-248)
# T8 sequence: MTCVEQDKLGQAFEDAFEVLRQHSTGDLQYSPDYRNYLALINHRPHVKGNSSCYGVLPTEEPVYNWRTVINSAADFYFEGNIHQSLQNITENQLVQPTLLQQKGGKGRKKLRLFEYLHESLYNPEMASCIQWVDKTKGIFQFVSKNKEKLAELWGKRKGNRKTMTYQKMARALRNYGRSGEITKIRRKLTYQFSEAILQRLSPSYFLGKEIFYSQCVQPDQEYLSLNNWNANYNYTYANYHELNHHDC
# In short: as §1
# ELF4 = ELF4 (Homo sapiens, UniProt Q99607 1-663)
# ELF4, sequence (Q99607 whole entry): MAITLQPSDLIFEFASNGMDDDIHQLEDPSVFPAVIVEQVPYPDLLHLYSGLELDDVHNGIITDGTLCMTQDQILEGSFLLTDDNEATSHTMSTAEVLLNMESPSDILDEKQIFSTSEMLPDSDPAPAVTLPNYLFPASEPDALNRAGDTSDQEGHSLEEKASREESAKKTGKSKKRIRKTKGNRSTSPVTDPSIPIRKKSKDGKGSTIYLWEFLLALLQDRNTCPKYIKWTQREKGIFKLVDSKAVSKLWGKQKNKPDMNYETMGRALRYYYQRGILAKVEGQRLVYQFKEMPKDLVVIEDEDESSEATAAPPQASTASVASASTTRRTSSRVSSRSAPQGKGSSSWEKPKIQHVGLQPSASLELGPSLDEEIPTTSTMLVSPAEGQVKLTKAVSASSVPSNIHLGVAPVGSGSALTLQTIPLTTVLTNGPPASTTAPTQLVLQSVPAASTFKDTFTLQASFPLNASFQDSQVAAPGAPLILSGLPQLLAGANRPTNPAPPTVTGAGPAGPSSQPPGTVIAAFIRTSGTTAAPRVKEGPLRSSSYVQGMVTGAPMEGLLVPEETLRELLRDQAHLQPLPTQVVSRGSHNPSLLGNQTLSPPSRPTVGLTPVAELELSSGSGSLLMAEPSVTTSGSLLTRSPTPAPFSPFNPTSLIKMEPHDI
# In short: as §1
# ETV1 = ETV1 (Homo sapiens, UniProt P50549 1-477)
# ETV1, sequence (P50549 whole entry): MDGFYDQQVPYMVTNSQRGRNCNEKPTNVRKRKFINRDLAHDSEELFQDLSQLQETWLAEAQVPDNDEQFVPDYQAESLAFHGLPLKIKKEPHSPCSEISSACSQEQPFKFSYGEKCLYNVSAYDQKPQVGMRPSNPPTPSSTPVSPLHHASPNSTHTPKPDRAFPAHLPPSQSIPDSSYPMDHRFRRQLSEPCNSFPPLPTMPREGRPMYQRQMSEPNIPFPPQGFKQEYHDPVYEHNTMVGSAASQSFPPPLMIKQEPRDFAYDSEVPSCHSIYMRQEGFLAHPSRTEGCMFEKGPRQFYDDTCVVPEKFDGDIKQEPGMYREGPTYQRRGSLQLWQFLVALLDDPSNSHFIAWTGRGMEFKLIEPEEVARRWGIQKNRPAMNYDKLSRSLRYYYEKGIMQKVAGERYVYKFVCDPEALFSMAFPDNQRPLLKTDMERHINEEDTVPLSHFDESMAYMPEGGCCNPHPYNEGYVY
# In short: as §1
# ERF = target: T9, ERF (Homo sapiens, UniProt P50548 1-548)
# T9 sequence: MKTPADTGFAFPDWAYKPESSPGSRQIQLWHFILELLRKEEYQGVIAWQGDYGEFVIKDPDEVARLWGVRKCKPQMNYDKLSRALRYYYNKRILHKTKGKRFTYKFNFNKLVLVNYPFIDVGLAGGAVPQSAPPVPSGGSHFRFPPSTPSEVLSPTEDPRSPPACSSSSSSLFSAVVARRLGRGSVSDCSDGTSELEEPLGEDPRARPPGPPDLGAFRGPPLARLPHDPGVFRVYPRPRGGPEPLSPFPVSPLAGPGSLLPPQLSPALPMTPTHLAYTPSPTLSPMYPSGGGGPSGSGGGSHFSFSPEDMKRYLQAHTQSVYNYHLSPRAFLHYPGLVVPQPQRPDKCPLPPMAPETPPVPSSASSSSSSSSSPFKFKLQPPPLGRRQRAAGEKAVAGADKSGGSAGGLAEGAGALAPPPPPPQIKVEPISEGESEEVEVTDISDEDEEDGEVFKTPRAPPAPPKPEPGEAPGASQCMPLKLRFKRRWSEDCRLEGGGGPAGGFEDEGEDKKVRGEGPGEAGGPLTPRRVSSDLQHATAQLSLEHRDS
# In short: as §1
# ETV3L = target: T10, ETV3L (Homo sapiens, UniProt Q6ZN32 1-361)
# T10 sequence: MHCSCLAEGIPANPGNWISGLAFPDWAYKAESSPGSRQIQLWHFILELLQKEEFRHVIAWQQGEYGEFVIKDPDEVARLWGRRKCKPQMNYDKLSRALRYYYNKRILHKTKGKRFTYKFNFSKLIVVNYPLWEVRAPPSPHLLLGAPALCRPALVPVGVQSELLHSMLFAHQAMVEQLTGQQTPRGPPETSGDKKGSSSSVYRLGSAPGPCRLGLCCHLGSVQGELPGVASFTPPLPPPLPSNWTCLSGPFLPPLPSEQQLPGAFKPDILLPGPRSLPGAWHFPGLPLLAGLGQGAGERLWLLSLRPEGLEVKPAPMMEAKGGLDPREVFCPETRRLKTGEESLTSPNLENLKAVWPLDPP
# In short: as §1
# ETS2 = target: T11, ETS2 (Homo sapiens, UniProt P15036 1-469)
# T11 sequence: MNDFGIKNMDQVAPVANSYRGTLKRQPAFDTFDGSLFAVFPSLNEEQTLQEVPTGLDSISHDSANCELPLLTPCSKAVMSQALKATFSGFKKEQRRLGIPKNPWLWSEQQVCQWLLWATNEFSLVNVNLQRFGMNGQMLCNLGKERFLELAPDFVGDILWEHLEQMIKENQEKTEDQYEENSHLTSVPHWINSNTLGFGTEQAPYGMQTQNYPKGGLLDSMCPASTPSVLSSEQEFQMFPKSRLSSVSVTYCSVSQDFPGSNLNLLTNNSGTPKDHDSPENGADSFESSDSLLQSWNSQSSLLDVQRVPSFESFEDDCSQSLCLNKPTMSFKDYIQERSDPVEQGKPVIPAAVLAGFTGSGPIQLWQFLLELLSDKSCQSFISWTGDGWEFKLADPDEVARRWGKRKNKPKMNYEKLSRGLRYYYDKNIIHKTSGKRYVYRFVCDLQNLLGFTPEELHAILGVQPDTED
# In short: as §1
# SPDEF = target: T12, SPDEF (Homo sapiens, UniProt O95238 1-335)
# T12 sequence: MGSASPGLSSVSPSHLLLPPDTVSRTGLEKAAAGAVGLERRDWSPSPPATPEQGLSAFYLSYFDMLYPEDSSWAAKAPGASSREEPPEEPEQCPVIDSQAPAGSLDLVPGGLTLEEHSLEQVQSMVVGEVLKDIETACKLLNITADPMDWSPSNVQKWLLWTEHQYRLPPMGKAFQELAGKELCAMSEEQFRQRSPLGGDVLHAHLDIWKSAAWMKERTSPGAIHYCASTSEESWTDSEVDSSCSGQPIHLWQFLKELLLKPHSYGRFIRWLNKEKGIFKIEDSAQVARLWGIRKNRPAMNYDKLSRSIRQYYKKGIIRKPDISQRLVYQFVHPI
# In short: as §1
# ETV3 = target: T13, ETV3 (Homo sapiens, UniProt P41162-2 1-143)
# T13 sequence: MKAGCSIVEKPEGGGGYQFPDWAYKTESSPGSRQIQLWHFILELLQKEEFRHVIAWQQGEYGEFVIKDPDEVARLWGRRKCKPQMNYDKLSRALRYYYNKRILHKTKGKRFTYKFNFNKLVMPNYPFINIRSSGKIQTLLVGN
# In short: as §1
# ETV6 = ETV6 (Homo sapiens, UniProt P41212 1-452)
# ETV6, sequence (P41212 whole entry): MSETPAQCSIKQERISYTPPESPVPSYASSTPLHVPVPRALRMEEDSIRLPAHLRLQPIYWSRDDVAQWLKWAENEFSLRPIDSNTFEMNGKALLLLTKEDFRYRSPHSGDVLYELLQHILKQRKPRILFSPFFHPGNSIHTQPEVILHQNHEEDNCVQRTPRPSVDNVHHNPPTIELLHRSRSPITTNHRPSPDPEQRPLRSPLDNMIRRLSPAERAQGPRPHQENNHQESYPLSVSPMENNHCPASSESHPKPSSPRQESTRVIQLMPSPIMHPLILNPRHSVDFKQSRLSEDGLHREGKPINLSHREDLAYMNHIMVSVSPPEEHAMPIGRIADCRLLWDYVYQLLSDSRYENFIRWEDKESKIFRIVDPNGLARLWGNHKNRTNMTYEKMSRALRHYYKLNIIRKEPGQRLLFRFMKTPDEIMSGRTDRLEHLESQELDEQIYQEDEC
# In short: as §1
sequence,measurement,setting,value
CCACAC,binding signal,FLI1,"1.07 fold enrichment (6-mer frequency, TF over GST control)"
same,binding signal,ELK1,"1.07 fold enrichment (6-mer frequency, TF over GST control)"
same,binding signal,GABPA,"1.1 fold enrichment (6-mer frequency, TF over GST control)"
same,binding signal,ERG,"1.07 fold enrichment (6-mer frequency, TF over GST control)"
same,binding signal,ELF1,"1.12 fold enrichment (6-mer frequency, TF over GST control)"
same,binding signal,EHF,"1.12 fold enrichment (6-mer frequency, TF over GST control)"
same,binding signal,SPIB,"1.04 fold enrichment (6-mer frequency, TF over GST control)"
same,binding signal,ELK3,"1.11 fold enrichment (6-mer frequency, TF over GST control)"
same,binding signal,FEV,"1.11 fold enrichment (6-mer frequency, TF over GST control)"
same,binding signal,ETV5,"1.11 fold enrichment (6-mer frequency, TF over GST control)"
same,binding signal,SPIC,"1.18 fold enrichment (6-mer frequency, TF over GST control)"
same,binding signal,ELF4,"1.1 fold enrichment (6-mer frequency, TF over GST control)"
same,binding signal,ETV1,"1.1 fold enrichment (6-mer frequency, TF over GST control)"
same,binding signal,ERF,"1.08 fold enrichment (6-mer frequency, TF over GST control)"
same,binding signal,ETV3L,"1.11 fold enrichment (6-mer frequency, TF over GST control)"
same,binding signal,ETS2,"1.03 fold enrichment (6-mer frequency, TF over GST control)"
same,binding signal,SPDEF,"1.13 fold enrichment (6-mer frequency, TF over GST control)"
same,binding signal,ETV3,"1 fold enrichment (6-mer frequency, TF over GST control)"
same,binding signal,ETV6,"1.02 fold enrichment (6-mer frequency, TF over GST control)"
